Molecules are shown by their SMILES. “And” between values parts separate entries of the source, which are not always exact repeats. Identical values can stand only once. Unmarked numbers belong to inactive results.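 The calls were made as follows: active = compounds whose dose series gives a full or clear partial fitted curve of increased nuclear translocation; inconclusive = weak partial curve or effect only at the top dose; inactive = no dose-dependent translocation response.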 Where only a bound is given, the exact number is not on record here.
Potency is read from the fitted curve at half-maximal effect.

Chain of Glucocorticoid receptor (Homo sapiens) (P04150 whole entry, looked up): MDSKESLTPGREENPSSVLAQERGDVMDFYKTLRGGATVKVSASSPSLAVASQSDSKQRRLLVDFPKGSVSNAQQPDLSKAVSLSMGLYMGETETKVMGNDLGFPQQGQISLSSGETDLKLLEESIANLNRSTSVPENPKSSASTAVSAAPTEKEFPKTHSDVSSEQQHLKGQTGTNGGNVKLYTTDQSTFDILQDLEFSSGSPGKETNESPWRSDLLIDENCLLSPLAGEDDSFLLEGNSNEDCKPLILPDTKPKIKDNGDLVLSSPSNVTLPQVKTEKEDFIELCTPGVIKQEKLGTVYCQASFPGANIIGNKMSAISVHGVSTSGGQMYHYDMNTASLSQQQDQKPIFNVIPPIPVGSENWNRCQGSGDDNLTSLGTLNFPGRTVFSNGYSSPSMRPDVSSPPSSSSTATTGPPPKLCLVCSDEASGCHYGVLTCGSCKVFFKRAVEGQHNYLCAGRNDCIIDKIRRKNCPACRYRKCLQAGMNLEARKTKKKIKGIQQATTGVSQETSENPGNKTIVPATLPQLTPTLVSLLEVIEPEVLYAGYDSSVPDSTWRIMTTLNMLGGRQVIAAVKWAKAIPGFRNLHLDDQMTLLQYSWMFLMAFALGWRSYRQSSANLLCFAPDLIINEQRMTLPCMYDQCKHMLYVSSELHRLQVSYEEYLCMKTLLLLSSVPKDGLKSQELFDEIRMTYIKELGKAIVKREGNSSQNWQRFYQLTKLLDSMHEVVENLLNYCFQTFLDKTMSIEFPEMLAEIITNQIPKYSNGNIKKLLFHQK

This assay has as its target Glucocorticoid receptor (Homo sapiens) (UniProt P04150). Briefly: GR-GFP Redistribution (AID 450). To be noted: U2OS GR-GFP nuclear translocation, laser cytometry, 2 h. An excerpt:
NIH Molecular Libraries Screening Centers Network [MLSCN]
NIH Chemical Genomics Center [NCGC]
The glucocorticoid receptor (GR) Redistribution assay (BioImage) enables the visualization of GR cytoplasmic to nuclear translocation by the use of a GR-GFP fusion. GR is normally cytosolic, however ligands such as dexamethasone, cause nuclear translocation where the protein binds to response elements and interacts with various co-factors to modulate transcription. Because both functional agonists and antagonists can induce nuclear translocation, this assay can detect ligands regardless of their effects on gene expression. GR-GFP expressing U20S cells were used here. Dexamethasone was the positive control for translocation and data normalization. Detection of nuclear translocation was performed in 1536-well plates using the Acumen laser scanning plate cytometer (TTP LabTech). Validation of this assay and a detailed protocol have been described.
NCGC Assay Protocol Summary:
GR-GFP U2OS cells were maintained in DMEM with Glutamax and high glucose, 1% v/v penicillin-streptomycin, and 0.5 mg/mL Geneticin. For cell culture, 10% […] fetal bovine serum (FBS) was used (Invitrogen #26140-079). For cell plating 10% dextran, charcoal-stripped FBS (Hyclone SH30068.03) was used. U2OS cells were trypsin treated, suspended in medium, and passed through a 40 um basket filter. The cells were seeded at 600 cells/5 uL/well into clear-bottom black sided 1536-well plates and incubated for approximately 20 hrs, 37degC, 5%, CO2 in a tissue culture incubator. Twenty-three nL of compound was delivered by pin tool and the plates were incubated as above for 2 hrs. The compounds were tested as a 7-point titration ranging from 46 uM to 0.6 nM. The cells were fixed using the Kalypsys Washer/Dispenser station. The fixing protocol involved aspiration of the cell media, addition of 6 uL/well of PBS, aspiration of PBS, addition of 5uL/well of 100% methanol, aspiration of methanol, and addition of 3 uL/well PBS with 1.5 uM propidium iodide (PI). The plates were read by the Acumen Explorer using a 1 x 8 um scan of the whole well area. PI fluorescence triggered the collection of PI and GFP signals. A nuclei population was defined by a 10 to 100 um width and depth filter that eliminated small and large fluorescent particles. Two subpopulations of nuclei were then defined by peak intensity of GFP fluorescence to obtain translocated and untranslocated objects. The number of translocated objects was used for data normalization.
Keywords: NIH Roadmap, MLSCN, MLI, MLSMR, sOGT, qHTS, NCGC
Consider `OC[C@H]1O[C@@H](n2cnc3c(Nc4ccccc4)ncnc32)[C@H](O)[C@@H]1O`, for which the Potency is above 20.6 µM. The figure for `COC1=C(OC)C(=O)c2ccccc2C1=O` is above 46 µM; for `Cc1cc(NC(=O)Nc2ccc3c(ccn3C)c2)sn1` it is above 46 µM; for `NC(N)=NC(=O)c1nc(Cl)c(N2CCCCCC2)nc1N` it is above 46 µM. Regarding `NCCNC(=O)c1ncsc1-c1cccc(F)c1`, the Potency was above 46 µM. The figure for `O=C(Nc1cccc(C(=O)Nc2ccc(S(=O)(=O)O)c3cc(S(=O)(=O)O)cc(S(=O)(=O)O)c23)c1)Nc1cccc(C(=O)Nc2ccc(S(=O)(=O)O)c3cc(S(=O)(=O)O)cc(S(=O)(=O)O)c23)c1` is above 46 µM; for `NC[C@@H]1O[C@H](C23CC4CC(CC(C4)C2)C3)Cc2c1ccc(O)c2O` it is above 46 µM; for `O=C(O)c1cc([N+](=O)[O-])ccc1NCCCc1ccccc1` it is above 46 µM. The figure for `CN1CCc2ccccc2Cc2[nH]c3ccccc3c2CC1` is above 46 µM. The figure for `Cc1ccc(O)c(N=Nc2ccccc2)n1` is above 46 µM; for `c1cnc2c(c1)ccc1cccnc12` it is above 46 µM; for `N=c1ccn2c(n1)O[C@H]1[C@H](O)[C@@H](CO)O[C@H]12` it is above 46 µM.

As to `N#C/C(=C\c1ccc(O)c(O)c1)C(=O)NCCCc1ccccc1`, the Potency was > 46 µM and > 20.6 µM. The figure for `Cn1c(=O)c2[nH]c(-c3ccccc3)nc2n(C)c1=O` is above 46 µM; for `CCOc1ccc2nc(S(N)(=O)=O)sc2c1` it is above 20.6 µM. The figure for `c1ccc(-c2ccccn2)nc1` is above 46 µM; for `O=C1C(SCCO)=C(SCCO)C(=O)c2ccccc21` it is above 46 µM. The figure for `Oc1ccccc1O` is above 46 µM; for `Cn1cc(C2=C(c3ccc(Cl)cc3Cl)C(=O)NC2=O)c2ccccc21` it is above 46 µM; for `CN=c1nc(-c2ccccc2)n(-c2ccccc2)s1` it is above 46 µM.

Regarding `C[N+](C)(CCCCCC[N+](C)(C)CCCN1C(=O)c2cccc3cccc(c23)C1=O)CCCN1C(=O)c2cccc3cccc(c23)C1=O`, the Potency is above 46 µM. As to `O=C(O)[C@@H]1C[C@@H](C(=O)O)N1`, the Potency was above 46 µM.

In the case of `O=C(O)c1cc(=O)c2ccccc2[nH]1`, the Potency was above 46 µM. The figure for `Clc1ccc(N2CCN(Cc3c[nH]c4ncccc34)CC2)cc1` is above 46 µM. `COc1cc(/C=C/C(=O)CC(=O)/C=C/c2ccc(O)c(OC)c2)ccc1O`: the Potency is above 20.6 µM. The figure for `O=Nc1ccc2oc(=O)ccc2c1` is above 46 µM. The figure for `N#C/C(=C\c1ccc(O)c(O)c1)C(=O)c1ccc(O)c(O)c1` is above 46 µM; for `O=c1[nH]c2cc([N+](=O)[O-])c([N+](=O)[O-])cc2[nH]c1=O` it is above 46 µM. The figure for `CC(=O)SCC[N+](C)(C)C` is above 46 µM. Turning to `O=C1NC(O)=NC1(c1ccccc1)c1ccccc1`, the Potency is above 46 µM. Turning to `Clc1ccccc1-c1nc(-c2ccncc2)no1`, the Potency is above 46 µM. The figure for `C[C@@H](CN1CCC(Cc2ccccc2)CC1)[C@@H](O)c1ccc(O)cc1` is above 46 µM. For `Cc1c(N)c(=O)n(-c2ccccc2)n1C`, the Potency is above 20.6 µM. The figure for `N#C/C(=C\c1ccc(O)c(O)c1)C(=O)NCc1ccccc1` is above 46 µM; for `Oc1cc2c(cc1O)CN(C(=S)NCCc1ccc(Cl)cc1)CCC2` it is above 46 µM; for `N[C@H](CCCP(=O)(O)O)C(=O)O` it is above 46 µM. The figure for `NCCCCC(=O)O` is above 46 µM; for `COc1ccccc1CNCCCCCCNCCCCCCCCNCCCCCCNCc1ccccc1OC` it is above 46 µM; for `CN(C)c1ccc(C(=C2C=CC(=[N+](C)C)C=C2)c2ccccc2)cc1` it is above 46 µM.

With `Nc1ccc(O)c(C(=O)O)c1`, the Potency is above 20.6 µM.

Source of the values: PubChem BioAssay (NCATS).
